The source of these data is PubChem BioAssay.

Structures are written as SMILES. Calls of active or inactive are those of the source.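 Rule for the calls: active = viability at or below 10% of carrier control in both of two separate runs; inconclusive = viability at or below 10% in only one of the two runs; inactive = the rest.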

This test in a line: SK-BR-3 cell growth inhibitors, pilot screen, 24 h, human (AID 572).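 Note: compound exposure lasted between 18 and 24 h rather than exactly 24 h; 100% = carrier-treated control wells.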 Particulars: SK-BR-3 viability, CellTiter-Glo luminescence, at 10 µM, active compounds read low.
For `COc1cc(NC(=O)C2C3C=CC(C3)C2C(=O)O)c(OC)cc1Cl` (stereo not drawn), the viability was 86% (inactive).

Consider `COc1ccc(C2CC(c3ccc(C)cc3)Nc3ncnn32)cc1` (stereo not drawn), for which the viability is 106% (inactive).

On to `CCc1ccc(C2CC(c3cccc(OC)c3)n3nc(N)nc3N2)cc1` (stereo not drawn), for which the viability is 90% (inactive).

Turning to `COc1ccc(NS(=O)(=O)c2coc(C(N)=O)c2)cc1Cl`, the viability was 101% (inactive).

With `O=C1c2ccccc2S(=O)(=O)N1CC(O)Cn1c2ccccc2c2ccccc21` (stereo not drawn), the viability is 90% (inactive).

Regarding `O=C(Nc1nnc(-c2ccc(Cl)cc2)o1)C1CCCCC1`, the viability was 87.5% (inactive).

Consider `O=C1c2ccccc2C(Nc2ccc(F)cc2F)N1CCN1CCOCC1` (stereo not drawn), for which the viability was 83% (inactive).

For `CCOc1ccc(N(CC(=O)NC2CCCCC2)S(=O)(=O)c2c(C)noc2C)cc1`, the viability is 79.5% (inactive).

With `Cc1ccc2oc(=O)c3cnn(CC(=O)N4CCCc5ccccc54)c3c2c1`, the viability was 100% (inactive).

For the compound `O=C(Nn1cnnc1)C1Cc2ccccc2CN1S(=O)(=O)c1ccc(F)cc1` (stereo not drawn), the viability was 112% (inactive).

For `Cc1cc(C)cc(N(CC(=O)NC2CCC(C)CC2)S(=O)(=O)c2c(C)noc2C)c1` (stereo not drawn), the viability was 104% (inactive).

Consider `Cc1nc2ccccn2c1/C(O)=C1\C(=O)C(=O)N(CCCN(C)C)C1c1ccc(F)cc1` (stereo not drawn), for which the viability is 89% (inactive).

As for `CC(=O)N(C(C)=O)c1ncc2c([nH]c3ccccc32)c1C#N`, the viability is 106% (inactive).

As to `CC(C)c1ccc(C(O)c2cnc(C(C)C)n2C)cc1` (stereo not drawn), the viability is 112% (inactive).

For the compound `COCCn1cc(C(=O)c2ccccc2OCC(=O)Nc2cc(C)on2)cc(C#N)c1=O`, the viability was 82.5% (inactive).

On to `O=C(NC(=O)c1cccc(F)c1)OC[C@@H]1CCCN2CCCC[C@H]12`, for which the viability is 102% (inactive).

As for `CCN1CCN(C(=O)Cn2ncc3ccsc3c2=O)CC1`, the viability is 101% (inactive).

As for `CCCC(=O)Nc1cc(C)c2c(=O)oc3ccccc3c2n1`, the viability was 87% (inactive).

On to `Cc1cc(C)c(C#N)c(SCC(=O)Nc2ccc(S(=O)(=O)Nc3onc(C)c3C)cc2)n1`, for which the viability was 90.5% (inactive).

Regarding `CC1=C(C(N)=O)C(c2ccncc2)n2nc(-c3ccccc3Cl)nc2N1` (stereo not drawn), the viability is 96% (inactive).

In the case of `O=C(C1CCCN1S(=O)(=O)c1cccc2cccnc12)N1CCn2c1nc1ccccc12` (stereo not drawn), the viability was 100% (inactive).

As to `Cc1ccc(C(=O)CC2(O)C(=O)N(C)c3ccc(Br)cc32)c(C)c1` (stereo not drawn), the viability was 85% (inactive).

For the compound `COc1ccc(OCCSc2nc3ccccc3n2CC(=O)O)cc1`, the viability was 92.5% (inactive).
